The values that follow come from PMC7862700, “An all-to-all approach to the identification of sequence-specific readers for epigenetic DNA modifications on cytosine”.

Experiment in all cases: DAPPL (digital affinity profiling via proximity ligation, sequencing); 10 mM Tris-HCl pH 7.5, 50 mM NaCl, 1 mM DTT, 4% glycerol, room temperature, 30 min; GST-TFs on glutathione beads, 16-mer random dsDNA library, 0.1% formaldehyde crosslink after washing; high values mean tight binding
For one experiment, the target named is T1, FEV (Homo sapiens, UniProt Q99581 1-238).
T1 sequence: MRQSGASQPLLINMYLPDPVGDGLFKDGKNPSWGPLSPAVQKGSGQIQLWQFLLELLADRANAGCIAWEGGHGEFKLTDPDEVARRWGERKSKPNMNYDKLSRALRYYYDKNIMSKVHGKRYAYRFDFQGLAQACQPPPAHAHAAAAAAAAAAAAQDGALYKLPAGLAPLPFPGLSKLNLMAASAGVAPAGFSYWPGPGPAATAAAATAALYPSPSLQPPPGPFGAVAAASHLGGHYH
As to conditions: protein: recombinant; tags: N-terminal GST; dsDNA, one strand shown. A digest of the protocol:
(§1)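 Binding signal is each hexamer's read frequency for a factor divided by its frequency in the tag-only sample. The factors were GST-fused human transcription factors from yeast, captured on glutathione beads, DNA-barcoded and pooled with that sample. Pools were incubated with 200 nmole of a random double-stranded 16-mer DNA library in Tris/NaCl/DTT/glycerol buffer at room temperature for 30 min, then washed, crosslinked with 0.1% formaldehyde, proximity-ligated with BsaI/T4 ligase (1 h, 37 °C), PCR-amplified and sequenced on an Illumina NextSeq500.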

The next experiment has as its target ETV5 (Homo sapiens, UniProt P41161 1-510). The conditions noted are these: protein: recombinant; tags: N-terminal GST; dsDNA, one strand shown. A digest of the protocol:
as §1

A further experiment addresses HSF1 (Homo sapiens, UniProt Q00613 1-529). As to conditions: protein: recombinant; tags: N-terminal GST; chain copies: 3; dsDNA, one strand shown. A digest of the protocol: as §1
The target of a further experiment is T2, SPIC (Homo sapiens, UniProt Q8N5J4 1-248).
T2 sequence: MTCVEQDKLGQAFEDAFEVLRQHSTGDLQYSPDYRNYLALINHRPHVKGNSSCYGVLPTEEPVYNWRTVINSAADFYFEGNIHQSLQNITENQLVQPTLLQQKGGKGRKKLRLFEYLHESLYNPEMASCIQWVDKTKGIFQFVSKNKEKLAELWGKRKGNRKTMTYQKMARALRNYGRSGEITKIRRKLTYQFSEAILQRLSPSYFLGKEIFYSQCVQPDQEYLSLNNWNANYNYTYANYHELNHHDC
The conditions noted are these: protein: recombinant; tags: N-terminal GST; dsDNA, one strand shown. In short, it runs like this: as §1

The next experiment concerns the target ELF4 (Homo sapiens, UniProt Q99607 1-663). As to conditions: protein: recombinant; tags: N-terminal GST; dsDNA, one strand shown. In short, it runs like this:
as §1

The next experiment concerns the target T3, ELK4 (Homo sapiens, UniProt P28324-2 1-405).
T3 sequence: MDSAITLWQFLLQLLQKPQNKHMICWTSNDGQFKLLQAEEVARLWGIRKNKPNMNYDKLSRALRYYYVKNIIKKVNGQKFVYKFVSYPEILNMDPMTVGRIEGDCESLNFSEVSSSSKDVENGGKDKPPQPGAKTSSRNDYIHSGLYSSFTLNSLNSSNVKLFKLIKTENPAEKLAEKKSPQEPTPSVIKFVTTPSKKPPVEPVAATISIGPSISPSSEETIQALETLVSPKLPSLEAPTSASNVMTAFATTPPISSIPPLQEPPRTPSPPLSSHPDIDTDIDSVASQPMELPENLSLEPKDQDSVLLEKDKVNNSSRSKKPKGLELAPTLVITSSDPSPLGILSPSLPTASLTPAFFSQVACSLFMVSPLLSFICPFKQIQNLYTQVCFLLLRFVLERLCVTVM
As to conditions: protein: recombinant; tags: N-terminal GST; dsDNA, one strand shown. A digest of the protocol:
as §1

In the next experiment the target is T4, ETV2 (Homo sapiens, UniProt O00321 1-342).
T4 sequence: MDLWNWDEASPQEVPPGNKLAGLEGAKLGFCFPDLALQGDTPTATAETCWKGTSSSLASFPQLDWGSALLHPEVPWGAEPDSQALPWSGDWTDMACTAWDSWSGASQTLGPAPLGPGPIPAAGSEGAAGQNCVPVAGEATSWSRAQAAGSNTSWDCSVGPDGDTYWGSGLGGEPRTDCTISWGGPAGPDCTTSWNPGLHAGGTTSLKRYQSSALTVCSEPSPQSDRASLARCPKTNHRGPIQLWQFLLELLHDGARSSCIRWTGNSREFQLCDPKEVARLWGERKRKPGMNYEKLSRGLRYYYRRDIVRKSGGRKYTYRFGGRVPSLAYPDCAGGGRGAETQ
The conditions noted are these: protein: recombinant; tags: N-terminal GST; dsDNA, one strand shown. A digest of the protocol: as §1

Another experiment deals with T5, ELF3 (Homo sapiens, UniProt P78545 1-371).
T5 sequence: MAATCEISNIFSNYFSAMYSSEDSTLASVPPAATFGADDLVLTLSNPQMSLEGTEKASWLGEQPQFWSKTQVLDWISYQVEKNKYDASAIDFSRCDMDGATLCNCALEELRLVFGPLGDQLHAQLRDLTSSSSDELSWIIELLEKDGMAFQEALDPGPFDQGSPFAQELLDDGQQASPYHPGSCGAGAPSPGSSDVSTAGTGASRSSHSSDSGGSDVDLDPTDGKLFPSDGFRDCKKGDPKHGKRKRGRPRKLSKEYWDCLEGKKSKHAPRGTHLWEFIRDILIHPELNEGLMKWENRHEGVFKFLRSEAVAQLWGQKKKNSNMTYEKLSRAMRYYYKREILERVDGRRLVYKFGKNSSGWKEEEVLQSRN
As to conditions: protein: recombinant; tags: N-terminal GST; dsDNA, one strand shown. A digest of the protocol:
as §1

The next experiment concerns the target CRX (Homo sapiens, UniProt O43186 1-299). As to conditions: protein: recombinant; tags: N-terminal GST; dsDNA, one strand shown. In short, it runs like this:
as §1

A further experiment has as its target ETV1 (Homo sapiens, UniProt P50549 1-477). As to conditions: protein: recombinant; tags: N-terminal GST; dsDNA, one strand shown. A digest of the protocol: as §1
For the next experiment, the target named is T6, ERF (Homo sapiens, UniProt P50548 1-548).
T6 sequence: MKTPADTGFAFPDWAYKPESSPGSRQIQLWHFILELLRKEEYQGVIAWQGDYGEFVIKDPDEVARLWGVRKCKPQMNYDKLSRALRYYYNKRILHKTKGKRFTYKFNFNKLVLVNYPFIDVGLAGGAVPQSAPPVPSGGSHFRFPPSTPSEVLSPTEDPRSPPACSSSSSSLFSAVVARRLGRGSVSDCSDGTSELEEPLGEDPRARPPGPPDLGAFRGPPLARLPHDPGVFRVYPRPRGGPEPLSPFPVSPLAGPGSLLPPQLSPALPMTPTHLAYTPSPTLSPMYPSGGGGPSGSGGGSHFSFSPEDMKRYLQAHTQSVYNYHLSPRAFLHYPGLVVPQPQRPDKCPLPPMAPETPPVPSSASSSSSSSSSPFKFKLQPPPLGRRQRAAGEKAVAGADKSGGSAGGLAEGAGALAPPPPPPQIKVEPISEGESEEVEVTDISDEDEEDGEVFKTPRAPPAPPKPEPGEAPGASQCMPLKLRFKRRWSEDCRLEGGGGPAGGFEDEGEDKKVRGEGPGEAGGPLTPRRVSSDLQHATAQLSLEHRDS
As to conditions: protein: recombinant; tags: N-terminal GST; dsDNA, one strand shown. A digest of the protocol:
as §1

The target in a further experiment is T7, ETV3L (Homo sapiens, UniProt Q6ZN32 1-361).
T7 sequence: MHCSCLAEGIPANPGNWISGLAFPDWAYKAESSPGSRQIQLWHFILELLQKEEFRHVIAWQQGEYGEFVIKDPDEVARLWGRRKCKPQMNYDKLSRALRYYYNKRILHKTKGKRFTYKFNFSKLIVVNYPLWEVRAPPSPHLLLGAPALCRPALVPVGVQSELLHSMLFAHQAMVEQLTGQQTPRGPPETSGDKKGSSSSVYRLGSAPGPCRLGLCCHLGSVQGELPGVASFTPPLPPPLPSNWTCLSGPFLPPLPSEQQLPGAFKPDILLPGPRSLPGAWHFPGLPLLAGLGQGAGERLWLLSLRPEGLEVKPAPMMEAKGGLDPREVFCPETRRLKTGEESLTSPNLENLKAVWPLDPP
The conditions noted are these: protein: recombinant; tags: N-terminal GST; dsDNA, one strand shown. In short, it runs like this: as §1

Another experiment has as its target T8, ETS2 (Homo sapiens, UniProt P15036 1-469).
T8 sequence: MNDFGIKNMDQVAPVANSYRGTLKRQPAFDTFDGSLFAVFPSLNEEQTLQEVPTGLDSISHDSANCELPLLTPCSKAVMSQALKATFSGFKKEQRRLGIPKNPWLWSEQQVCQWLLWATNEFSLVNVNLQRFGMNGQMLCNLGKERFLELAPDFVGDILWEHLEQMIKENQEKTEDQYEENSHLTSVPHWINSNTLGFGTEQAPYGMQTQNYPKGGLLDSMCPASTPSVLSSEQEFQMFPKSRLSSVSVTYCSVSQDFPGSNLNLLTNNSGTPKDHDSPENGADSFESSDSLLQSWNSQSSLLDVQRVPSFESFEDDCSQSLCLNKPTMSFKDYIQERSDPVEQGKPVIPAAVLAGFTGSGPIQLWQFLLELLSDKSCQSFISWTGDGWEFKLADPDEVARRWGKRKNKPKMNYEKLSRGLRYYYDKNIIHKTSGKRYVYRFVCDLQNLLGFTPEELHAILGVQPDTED
The conditions noted are these: protein: recombinant; tags: N-terminal GST; dsDNA, one strand shown. In short, it runs like this:
as §1

For the next experiment, the target named is T9, SPDEF (Homo sapiens, UniProt O95238 1-335).
T9 sequence: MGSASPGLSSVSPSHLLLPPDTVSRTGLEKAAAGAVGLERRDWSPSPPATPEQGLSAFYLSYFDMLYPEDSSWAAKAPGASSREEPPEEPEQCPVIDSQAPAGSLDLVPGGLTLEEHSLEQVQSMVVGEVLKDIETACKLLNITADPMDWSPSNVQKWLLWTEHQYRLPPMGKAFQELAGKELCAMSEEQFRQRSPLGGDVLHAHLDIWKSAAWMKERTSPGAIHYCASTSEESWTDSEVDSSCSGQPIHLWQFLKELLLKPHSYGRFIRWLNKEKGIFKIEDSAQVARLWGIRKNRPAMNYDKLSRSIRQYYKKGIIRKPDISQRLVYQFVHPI
As to conditions: protein: recombinant; tags: N-terminal GST; dsDNA, one strand shown. In short, it runs like this: as §1

Another experiment concerns the target T10, ETV7 (Homo sapiens, UniProt Q9Y603 1-341).
T10 sequence: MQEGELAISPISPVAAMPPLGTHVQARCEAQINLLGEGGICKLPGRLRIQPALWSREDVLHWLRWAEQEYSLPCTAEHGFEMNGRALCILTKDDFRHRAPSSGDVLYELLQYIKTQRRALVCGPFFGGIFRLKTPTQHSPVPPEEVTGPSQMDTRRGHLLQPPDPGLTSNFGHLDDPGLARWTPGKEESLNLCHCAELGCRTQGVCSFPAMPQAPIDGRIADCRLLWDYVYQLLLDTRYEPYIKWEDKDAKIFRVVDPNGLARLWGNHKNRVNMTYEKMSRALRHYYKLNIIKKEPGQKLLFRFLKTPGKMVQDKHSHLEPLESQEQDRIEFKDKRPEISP
The conditions noted are these: protein: recombinant; tags: N-terminal GST; dsDNA, one strand shown. In short, it runs like this: as §1

The target of the next experiment is T11, ELF5 (Homo sapiens, UniProt Q9UKW6-2 1-255).
T11 sequence: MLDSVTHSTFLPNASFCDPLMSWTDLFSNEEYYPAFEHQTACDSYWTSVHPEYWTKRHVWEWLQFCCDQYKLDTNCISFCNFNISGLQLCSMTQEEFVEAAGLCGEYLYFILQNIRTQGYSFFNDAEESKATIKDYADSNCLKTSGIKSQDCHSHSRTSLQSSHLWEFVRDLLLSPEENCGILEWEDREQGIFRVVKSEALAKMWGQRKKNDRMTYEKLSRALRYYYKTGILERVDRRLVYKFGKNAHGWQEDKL
The conditions noted are these: protein: recombinant; tags: N-terminal GST; dsDNA, one strand shown. In short, it runs like this:
as §1

The target in another experiment is T12, ETV3 (Homo sapiens, UniProt P41162-2 1-143).
T12 sequence: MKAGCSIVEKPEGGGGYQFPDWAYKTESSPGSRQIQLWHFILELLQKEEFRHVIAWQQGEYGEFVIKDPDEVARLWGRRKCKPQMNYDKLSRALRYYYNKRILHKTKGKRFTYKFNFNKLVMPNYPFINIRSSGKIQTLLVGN
The conditions noted are these: protein: recombinant; tags: N-terminal GST; dsDNA, one strand shown. In short, it runs like this:
as §1

The target in another experiment is ETV6 (Homo sapiens, UniProt P41212 1-452). The conditions noted are these: protein: recombinant; tags: N-terminal GST; dsDNA, one strand shown. In short, it runs like this:
as §1

Sequence of ETV5 (P41161 whole entry): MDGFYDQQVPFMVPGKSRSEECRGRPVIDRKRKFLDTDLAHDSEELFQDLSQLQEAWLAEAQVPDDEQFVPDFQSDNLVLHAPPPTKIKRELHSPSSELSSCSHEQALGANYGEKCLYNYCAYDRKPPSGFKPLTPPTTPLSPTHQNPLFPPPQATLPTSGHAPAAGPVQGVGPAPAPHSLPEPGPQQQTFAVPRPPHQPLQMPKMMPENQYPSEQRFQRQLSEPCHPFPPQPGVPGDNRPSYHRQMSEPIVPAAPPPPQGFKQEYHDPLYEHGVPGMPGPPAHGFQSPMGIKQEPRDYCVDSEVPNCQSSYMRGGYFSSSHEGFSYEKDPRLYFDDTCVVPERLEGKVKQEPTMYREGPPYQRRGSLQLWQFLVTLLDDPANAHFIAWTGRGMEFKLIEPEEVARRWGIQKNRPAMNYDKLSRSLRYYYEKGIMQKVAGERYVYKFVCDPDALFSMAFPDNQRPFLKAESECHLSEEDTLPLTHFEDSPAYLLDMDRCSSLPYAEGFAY
Sequence of ETV6 (P41212 whole entry): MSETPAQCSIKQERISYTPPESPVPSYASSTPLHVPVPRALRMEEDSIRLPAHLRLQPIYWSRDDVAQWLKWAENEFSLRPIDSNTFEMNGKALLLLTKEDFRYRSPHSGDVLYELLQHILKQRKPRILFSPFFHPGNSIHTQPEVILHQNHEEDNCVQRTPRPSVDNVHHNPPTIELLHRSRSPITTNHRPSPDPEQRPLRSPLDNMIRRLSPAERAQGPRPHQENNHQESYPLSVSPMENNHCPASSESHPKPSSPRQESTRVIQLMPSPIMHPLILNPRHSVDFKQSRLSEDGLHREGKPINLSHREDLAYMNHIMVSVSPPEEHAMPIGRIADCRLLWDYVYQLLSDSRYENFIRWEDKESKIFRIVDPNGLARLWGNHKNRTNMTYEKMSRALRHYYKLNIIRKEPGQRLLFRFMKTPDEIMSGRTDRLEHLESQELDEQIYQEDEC
Sequence of CRX (O43186 whole entry): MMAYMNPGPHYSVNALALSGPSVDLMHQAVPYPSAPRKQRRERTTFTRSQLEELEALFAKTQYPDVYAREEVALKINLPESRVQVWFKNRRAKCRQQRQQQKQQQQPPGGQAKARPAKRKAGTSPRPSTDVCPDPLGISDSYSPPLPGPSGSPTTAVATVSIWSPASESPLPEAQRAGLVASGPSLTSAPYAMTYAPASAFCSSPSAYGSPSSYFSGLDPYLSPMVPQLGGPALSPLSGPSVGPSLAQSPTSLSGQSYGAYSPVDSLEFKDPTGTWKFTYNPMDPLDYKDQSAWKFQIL
Sequence of ETV1 (P50549 whole entry): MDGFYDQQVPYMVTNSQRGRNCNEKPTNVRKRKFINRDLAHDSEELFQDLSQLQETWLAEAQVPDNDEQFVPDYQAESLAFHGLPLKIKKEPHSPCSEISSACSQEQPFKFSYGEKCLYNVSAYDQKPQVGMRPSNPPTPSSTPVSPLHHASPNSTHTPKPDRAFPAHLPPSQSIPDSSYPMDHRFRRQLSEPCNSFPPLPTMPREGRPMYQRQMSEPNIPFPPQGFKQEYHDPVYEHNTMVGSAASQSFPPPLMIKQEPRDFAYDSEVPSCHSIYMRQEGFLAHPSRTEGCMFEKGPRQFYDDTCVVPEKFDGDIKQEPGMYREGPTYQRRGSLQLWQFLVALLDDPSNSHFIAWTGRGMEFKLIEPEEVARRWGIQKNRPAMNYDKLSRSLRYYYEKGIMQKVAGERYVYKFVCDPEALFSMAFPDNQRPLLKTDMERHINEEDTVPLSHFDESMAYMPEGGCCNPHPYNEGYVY
Sequence of ELF4 (Q99607 whole entry): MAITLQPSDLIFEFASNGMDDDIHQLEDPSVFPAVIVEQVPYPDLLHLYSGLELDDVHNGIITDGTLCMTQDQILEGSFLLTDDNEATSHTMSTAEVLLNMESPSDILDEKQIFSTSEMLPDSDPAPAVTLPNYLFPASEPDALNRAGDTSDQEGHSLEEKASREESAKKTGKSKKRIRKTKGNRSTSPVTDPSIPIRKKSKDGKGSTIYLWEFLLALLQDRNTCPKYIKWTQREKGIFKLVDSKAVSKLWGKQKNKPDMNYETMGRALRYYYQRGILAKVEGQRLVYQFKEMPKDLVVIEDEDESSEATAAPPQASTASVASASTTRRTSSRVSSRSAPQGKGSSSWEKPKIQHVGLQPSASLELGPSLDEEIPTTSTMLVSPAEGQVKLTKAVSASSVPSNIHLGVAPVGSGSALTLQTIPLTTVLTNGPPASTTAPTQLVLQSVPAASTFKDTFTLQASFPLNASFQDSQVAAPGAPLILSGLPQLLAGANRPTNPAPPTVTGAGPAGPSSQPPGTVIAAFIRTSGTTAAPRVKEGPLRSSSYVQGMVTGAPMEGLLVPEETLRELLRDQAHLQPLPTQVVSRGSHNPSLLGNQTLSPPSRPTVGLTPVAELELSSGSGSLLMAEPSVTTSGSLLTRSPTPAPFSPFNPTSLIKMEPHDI
Sequence of HSF1 (Q00613 whole entry): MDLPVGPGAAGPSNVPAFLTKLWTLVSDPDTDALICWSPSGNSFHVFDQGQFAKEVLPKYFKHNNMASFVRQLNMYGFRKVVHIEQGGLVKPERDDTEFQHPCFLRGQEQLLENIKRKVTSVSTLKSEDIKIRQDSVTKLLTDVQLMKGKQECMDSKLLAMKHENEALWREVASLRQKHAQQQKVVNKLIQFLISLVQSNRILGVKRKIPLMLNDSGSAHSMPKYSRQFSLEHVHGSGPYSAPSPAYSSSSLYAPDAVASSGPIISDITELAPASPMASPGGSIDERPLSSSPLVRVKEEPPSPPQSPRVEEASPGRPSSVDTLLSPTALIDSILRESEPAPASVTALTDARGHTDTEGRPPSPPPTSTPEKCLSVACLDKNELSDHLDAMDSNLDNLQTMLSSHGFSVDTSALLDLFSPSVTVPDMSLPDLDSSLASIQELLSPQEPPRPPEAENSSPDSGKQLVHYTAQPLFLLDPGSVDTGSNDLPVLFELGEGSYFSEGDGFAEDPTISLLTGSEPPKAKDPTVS

Regarding CATATT, the binding signal with FEV was 1.22 fold enrichment (6-mer frequency, TF over GST control); with ETV5, 1.26 fold enrichment (6-mer frequency, TF over GST control); with HSF1, 1.31 fold enrichment (6-mer frequency, TF over GST control); with SPIC, 1.12 fold enrichment (6-mer frequency, TF over GST control); in the experiment with ELF4, 1.32 fold enrichment (6-mer frequency, TF over GST control); in the experiment with ELK4 it was 1.29 fold enrichment (6-mer frequency, TF over GST control). Besides, the binding signal with ETV2 was 1.43 fold enrichment (6-mer frequency, TF over GST control); in the experiment with ELF3, 1.35 fold enrichment (6-mer frequency, TF over GST control); in the experiment with CRX it was 1.33 fold enrichment (6-mer frequency, TF over GST control); in the experiment with ETV1, 1.25 fold enrichment (6-mer frequency, TF over GST control); in the experiment with ERF, 1.32 fold enrichment (6-mer frequency, TF over GST control); with ETV3L it was 1.29 fold enrichment (6-mer frequency, TF over GST control). The binding signal was 1.22 fold enrichment (6-mer frequency, TF over GST control) in the experiment with ETS2; 1.24 fold enrichment (6-mer frequency, TF over GST control) in the experiment with SPDEF; 1.19 fold enrichment (6-mer frequency, TF over GST control) with ETV7; 1.23 fold enrichment (6-mer frequency, TF over GST control) with ELF5; 1.24 fold enrichment (6-mer frequency, TF over GST control) with ETV3; 1.25 fold enrichment (6-mer frequency, TF over GST control) with ETV6.
